Screening data (PubChem)
This is a sample that favours compounds with a hit; in the whole collection about 6.3% have one here.
Spn DPM-DC inh: S. pneumoniae DPM-DC inhibitors, primary screen, biochemical, PK/LDH-coupled NADH fluorescence | diphosphomevalonate decarboxylase (Streptococcus pneumoniae D39) | purified DPM-DC | calls only at 10 µM | 65,000 compounds, 0.49% hits | AID 556, 2006;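 active means the 320 compounds with the highest percent inhibition in the single-dose primary screen, excluding strongly autofluorescent ones, cut at about 32% in these data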;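 further: kinetic rate of NADH fluorescence loss reporting ADP formed by the decarboxylase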
MK inhibit: S. pneumoniae MK inhibitors, primary screen, biochemical, PK/LDH-coupled NADH absorbance. purified MK, PK/LDH-coupled NADH absorbance 340 nm. mevalonate kinase [Streptococcus pneumoniae D39]. AID 555, 2006. 65,000 compounds, 0.48% hits. inhibition, % at 10 µM;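 active means ranked among the strongest by inhibition in the single 10 µM screen, a fixed top-ranked set picked for dose follow-up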
NADH coupling: inhibitors of PK/LDH coupling enzymes, profiling panel, artefact control, biochemical, MLSMR library. coupled PK/LDH NADH assays, four targets. IC50, µM (doses to about 10 µM), for inactives: at the top dose inhibition. 65,000 compounds, 0.02% hits. AID 774, 2007;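 active means single-dose screening hits from any of four coupled enzyme assays that gave an IC50 when retested across doses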;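 further: the DPM-DC format reads NADH fluorescence rather than 340 nm absorbance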
Spn PMK inh: S. pneumoniae PMK inhibitors, primary screen, biochemical, mevalonate pathway, pilot trial included; phosphomevalonate kinase (Streptococcus pneumoniae D39); purified PMK, PK/LDH-coupled NADH absorbance 340 nm; inhibition, % at 10 µM; 65,000 compounds, 0.49% hits; AID 539, 2006;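 active means top-ranked compounds by inhibition in the single 10 µM screen, taking a fixed number of the strongest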;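 further: 0% = full reaction with DMSO carrier and 100% = background rate without enzyme reaction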
A340 absorber: compound light absorbance at 340 nm, profiling panel, artefact control, biochemical, MLSMR library, data from PS, PMK, MK assays. compound absorbance at 340 nm, fold over control. fold change at 10 µM. AID 708, 2007. 65,000 tested, under 10 active;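 active means at 10 µM dose, initial 340 nm absorbance at least 2 fold that of control wells; inactive means change under 2 fold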;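 further: initial absorbance extrapolated from kinetic A340 decline of NADH oxidation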
Fluor 339 460: intrinsic fluorescence of library compounds, ex339/em460 – biochemical, MLSMR library, data from DPM-DC assay, artefact control, profiling panel. compound autofluorescence, ex339/em460 nm, NADH buffer; stronger effect = higher value; 1 = no-compound wells, NADH background. fluorescence fold increase at 10 µM. 65,000 compounds, 5.5% hits. AID 709, 2007;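 active means at 10 µM, mean starting fluorescence two-fold or more over control wells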;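 further: signal is the first read of a kinetic run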
* hit, by the source's call; i = inactive; nt = no result shown; + = active, no number.

SMILES | Spn DPM-DC inh | MK inhibit | NADH coupling | Spn PMK inh | A340 absorber | Fluor 339 460
COc1cccc(OC)c1C(=O)N1CCN(Cc2ccccc2C(F)(F)F)CC1 | i | 23.0 | 8.0% | 2.0 | 1.03 | 1.11
CCNc1cc2n(c(=O)n1)CCc1cc(OC)c(OC)cc1-2 | i | 1.0 | 6.0% | 0.0 | 1.17 | 2.69*
CCCC(=O)Nc1ccc2oc(-c3ccncc3)nc2c1 | nt | 16.0 | 13.0% | 10.0 | 1.07 | 3.63*
CCC(C)n1c(SCC(=O)NC(=O)Nc2ccc3c(c2)OCCO3)nc2ccccc2c1=O (stereo not given) | i | 7.0 | 4.0% | 5.0 | 1.01 | 1.07
CC(C)NC(=O)CSc1nnc(-c2ccc(S(=O)(=O)N3CCCC3)cc2)n1CC1CCCO1 (stereo not given) | i | 45.0* | 19.0% | 11.0 | 0.98 | 1.07
CSc1nc2ccc3nc(NC(=O)c4cccs4)sc3c2s1 | nt | 7.0 | 10.0% | 13.0 | 1.08 | 4.55*
CN(Cc1ccccc1)Cc1c[nH]c2ccccc12 | i | 0.0 | 10.0% | 5.0 | 0.99 | 1.01
Cn1cccc1C(C(=O)NC1CCCCC1)N(C(=O)Cc1cccs1)c1ccc2c(c1)OCCO2 (stereo not given) | i | 4.0 | 6.0% | 14.0 | 1.04 | 1.11
CCc1nnc(NC(=O)CSc2nccn2-c2cc(C)cc(C)c2)s1 | i | 9.0 | 4.0% | 0.0 | 1.06 | 1.05
Cn1c(=O)[nH]c(=O)c2c1nc(N1CCNCC1)n2Cc1cccc2ccccc12 | i | 2.0 | 3.0% | 11.0 | 0.98 | 1.07
CCOc1ccc(OCC)c(NC(=O)CN2CCN(c3cccc(C)c3)CC2)c1 | i | 71.0* | 24.0% | 0.0 | 1.08 | 1.06
CCCC(=O)Nc1ccc(-c2nc3cc(C)c(C)cc3o2)cc1 | nt | 6.0 | 7.0% | 7.0 | 1.03 | 3.79*
CC(=O)NC(Cc1ccc(F)cc1)C(=O)N1CCN(C(=O)NCc2ccccc2)CC1 (stereo not given) | i | 0.0 | 1.0% | 3.0 | 0.98 | 1.06
COc1ccc(CC(=O)Nc2ccc(-c3nc4cc(C)ccc4o3)c(O)c2)cc1OC | nt | 0.0 | 2.0% | 4.0 | 1.18 | 2.19*
COC(=O)CC(=O)CSc1nc(C)cc(C)c1C#N | nt | 2.0 | 5.0% | 8.0 | 1.09 | 3.77*
COc1nc2ccccc2cc1-c1noc(-c2cccnc2)n1 | i | 7.0 | 7.0% | 13.0 | 1.02 | 1.48
CCCCCCC(=O)N1CCN(c2cc3c(cc2F)c(=O)c(C(=O)O)cn3CC)CC1 | i | 0.0 | 4.0% | 7.0 | 1.01 | 1.03
COC(=O)CNc1nc(-c2ccccc2F)nc2ccccc12 | i | 2.0 | 10.0% | 28.0* | 0.92 | 1.11
Cc1ccc(OCCCN(C)C)c(Br)c1 | i | 45.0* | 19.0% | 13.0 | 1.05 | 1.1
O=C(NCC1CCCO1)C1CCN(S(=O)(=O)N2CCCC2)CC1 (stereo not given) | i | 0.0 | 7.0% | 21.0 | 1 | 1.01
CCc1nc2c(n1O)CCc1nonc1-2 | i | 3.0 | 5.0% | 11.0 | 1.05 | 1.12
CC(C)Cn1cc(C(=O)NCC2CCCO2)c2c3ccccc3n(C)c2c1=O (stereo not given) | i | 11.0 | 9.0% | 13.0 | 1.01 | 2.51*
CN1CCN(c2nc3c(c(=O)n(C)c(=O)n3C)n2CC(=O)C23CC4CC(CC(C4)C2)C3)CC1 | i | 9.0 | 6.0% | 10.0 | 1.03 | 1.03
CC1(C(=O)N(c2ccccc2)C(C(=O)NC2CCCC2)c2ccccn2)CC(=O)N=C2C=CC=CN21 (stereo not given) | nt | 7.0 | 12.0% | 16.0 | 1.06 | 4.67*
COc1ccc(NC(=O)N2CCCC(c3nc(-c4ccc(C(C)C)cc4)no3)C2)cc1 (stereo not given) | i | 8.0 | 6.0% | 10.0 | 0.99 | 1.09
CSc1nc2nc(C)cc(-c3ccccc3)n2n1 | i | 10.0 | 7.0% | 1.0 | 1.04 | 1.73
Cc1ccc(-c2noc(-c3ccccc3Br)n2)cc1 | i | 6.0 | 3.0% | 2.0 | 1.02 | 1.11
Cn1c(C(=O)Nc2ccc3c(c2)OCO3)cc2c(=O)n(C)c3ccccc3c21 | nt | 10.0 | 4.0% | 7.0 | 1.01 | 2.27*
